Laboratory results taken from PubChem BioAssay (EPA / NIEHS).
Records with an inconclusive call do not appear. Calls of active or inactive are those of the source. The calls were made as follows: active = hit-call score of the fitted dose curve at least 0.9, where 1 is the maximum; inconclusive = response in the unintended direction; inactive = score below 0.9.

Read-out: organic anion transporter (SLCO1B1), SLCO1B1 (gene 10599)
Experiment: CLD_SLCO1B1_48hr: CellzDirect (CLD) Gene Expression Assay for organic anion transporter (SLCO1B1) at 48 hours (AID 2283707)
Method: CLD_48hr is a cell-based, multiplexed-readout assay that uses hepatocyte, a human liver primary cell, with measurements taken at 48 hours after chemical dosing in a 96-well plate.CLD_SLCO1B1_48hr is one of 16 assay component(s) measured or calculated from the CLD_48hr assay. It is designed to make measurements of mRNA induction, a form of inducible reporter, as detected with chemiluminescence signals by Quantitative Nuclease Protection Assay (qNPA) technology.Data from the assay component CLD_SLCO1B1_48hr was analyzed at the endpoint, CLD_SLCO1B1_48hr, in the positive analysis fitting direction relative to DMSO as the negative control and baseline of activity. Using a type of inducible reporter, gain-of-signal activity can be used to understand changes in the reporter gene as they relate to the gene SLCO1B1. Furthermore, this assay endpoint can be referred to as a primary readout. To generalize the intended target to other relatable targets, this assay endpoint is annotated to the transporter intended target family, where subfamily is organic anion transporter.
Human hepatocyte cultures were treated daily for two consecutive days with fresh dosing solutions containing appropriate concentrations of the 320 ToxCast chemicals (chemical identities were blinded to CellzDirect and other ToxCast collaborators), vehicle control (0.2% DMSO), and positive control inducers as summarized in Table 1. Due to the large number of treatment groups and chemicals examined, the ToxCast chemicals were divided into two groups (spanning two independent cultures of hepatocytes from separate donor preparations (Hu778: ToxCast plates 1 and 2; Hu776: ToxCast plates 3 and 4). Each preparation of human hepatocyte cultures was treated with respective vehicle control, medium only control, set of six positive controls/reference chemicals for the five hepatic receptor pathways, and a subset of eight of the ToxCast chemicals (indoxacarb, pyrithiobac-sodium, norflurazon, cyhalofop-butyl, methomyl, thiram, acetochlor, and propiconazole). These replicate data, coupled with internal replicates designed within the blinded ToxCast chemical library, provided additional data to evaluate interindividual differences between hepatocyte preparations and their potential impact on chemical profiles.Cell morphology and integrity were evaluated using phase-contrast microscopy as an indicator of hepatocyte cell health (Tyson & Green, 1987). Cultures for each treatment group (i.e., media, vehicle [0.2% DMSO], positive control inducers [multiple concentrations], and the ToxCast chemicals [multiple concentrations]) were observed and cell morphology was assessed relative to vehicle control cultures at each harvest time point (0, 6, 24, or 48 h). […] Images were evaluated at the conclusion of the study to assess changes in cell integrity and account for the effects of chemical exposure on uncharacteristic changes in concentration-dependent gene expression profiles. The results from these determinations of apparent cytotoxicity were annotated (yes/no) alongside the corresponding qNPA data for reference.At the conclusion of each treatment period, hepatocyte cultures (96-well) were washed with 1 volume of HBSS, lysed by addition of 25 ul ArrayPlate lysis buffer (HTG, Tucson, AZ), and 70 ul/well of Denaturation Oil, denatured by incubation at 95C for 10 min, and frozen at approximately -70C until analysis by nuclease protection assay (qNPA) (Roberts et al., 2007). For qNPA analysis, cell lysates were thawed at 50C for approximately 30 min, qNPA probes were added, and samples were incubated at 95C for 10 min to begin the detection process by denaturing the target RNA, dissociating the duplexes and secondary structure hybridization. At the conclusion of the hybridization period, S1 nuclease reagent was added to each sample to digest all nonprotected nucleotides at 50C for 60-90 min. […]

**Q.** How did the outcome turn out when `COc1cc(OC)nc(NC(=O)NS(=O)(=O)c2cc(NC=O)ccc2C(=O)N(C)C)n1` was run?
**A.** The outcome was “inactive”.

**Q.** `CCS(=O)(=O)c1cccnc1S(=O)(=O)NC(=O)Nc1nc(OC)cc(OC)n1` was tested. Which outcome did it give?
**A.** The outcome was “inactive”.

**Q.** `Oc1ccc(Cl)cc1Cc1ccccc1` was tested. Which outcome did it give?
**A.** Its outcome is “inactive”.

**Q.** For `Oc1cc(Cl)ccc1Oc1ccc(Cl)cc1Cl`, which outcome is on record?
**A.** The outcome was “inactive”.

**Q.** With `CNC(=O)/C=C(\C)OP(=O)(OC)OC` as the compound, how does the outcome read?
**A.** Its outcome is “inactive”.

**Q.** For `COP(=S)(OC)Oc1ccc([N+](=O)[O-])cc1`, which outcome is on record?
**A.** Its outcome is “inactive”.

**Q.** Which outcome does the source give for `O=C(O)COc1ccc(Cl)cc1Cl` here?
**A.** Its outcome is “inactive”.

**Q.** With `O=[N+]([O-])c1c(Cl)c(Cl)c(Cl)c(Cl)c1Cl` as the compound, how does the outcome read?
**A.** The outcome was “inactive”.

**Q.** How did the outcome turn out when `O=S(=O)(O)C(F)(F)C(F)(F)C(F)(F)C(F)(F)C(F)(F)C(F)(F)C(F)(F)C(F)(F)F` was run?
**A.** Its outcome is “inactive”.

**Q.** With `O=C(NC(=O)c1c(F)cccc1F)Nc1ccc(OC(F)(F)C(F)OC(F)(F)F)c(Cl)c1` (configuration not stated) as the compound, how does the outcome read?
**A.** The outcome was “inactive”.

**Q.** How did the outcome turn out when `CC(C)OC(=O)Nc1cccc(Cl)c1` was run?
**A.** The outcome was “inactive”.

**Q.** For `COP(=O)(OC)OC=C(Cl)Cl`, which outcome is on record?
**A.** The outcome was “inactive”.

**Q.** How did the outcome turn out when `O=C(O)C(F)(F)C(F)(F)C(F)(F)C(F)(F)C(F)(F)C(F)(F)C(F)(F)F` was run?
**A.** Its outcome is “inactive”.

**Q.** Which outcome does the source give for `COC(=O)c1ccccc1CS(=O)(=O)NC(=O)Nc1nc(OC)cc(OC)n1` here?
**A.** Its outcome is “inactive”.

**Q.** `CCc1ccc(C(=O)NN(C(=O)c2cc(C)cc(C)c2)C(C)(C)C)cc1` was tested. Which outcome did it give?
**A.** The outcome was “inactive”.

**Q.** How did the outcome turn out when `O=C1c2ccccc2C(=O)N1SC(Cl)(Cl)Cl` was run?
**A.** The outcome was “inactive”.

**Q.** For `CCOc1nc(NC)nc(NC(=O)NS(=O)(=O)c2ccccc2C(=O)OC)n1`, which outcome is on record?
**A.** Its outcome is “inactive”.
